Reference: the supplement of paper PMC10849652
Of roughly 8,800 targets only a part is listed; those with a hit were picked by preference. About 0.5% of all pairs of compound and target were hits. Values without a mark were called inactive.

How the values were obtained:
Assay in all cases: log2 fold change, soluble protein after heating vs DMSO (PISA); higher = thermal stabilisation; K562 lysate, 10 uM; active = over 0.2 and 3.5 SD of the protein, either way, in both replicates (recomputed)
[1] = compound: NCC(=O)Nc1ccc(-n2nc(C(F)(F)F)cc2-c2ccc3c(ccc4ccccc43)c2)cc1
How it was run: (§1)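 A 30 min treatment with 10 μM compound was applied to crude K562 extract at 1 mg/mL protein in PBS pH 7.4 with 1 mM MgCl2. Heating for 3 min spanned 48°C-58°C, after which aliquots were pooled, adjusted to 0.5% NP-40 at 4°C and spun at 21,000xg for 90 min. TMTpro 16plex LC-MS/MS of the supernatant, with channel sums equalised, gave values recorded as log-two fold change in thermal stability against solvent controls, from duplicates.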

vorinostat = compound: O=C(CCCCCCC(=O)Nc1ccccc1)NO [vorinostat]
How it was run: as §1

silmitasertib = compound: O=C(O)c1ccc2c(c1)nc(Nc1cccc(Cl)c1)c1ccncc12 [silmitasertib]
How it was run: as §1

[2] = compound: O=C1NC(=O)C(c2cnc3ccccn23)=C1c1cn2c3c(cc(F)cc13)CN(C(=O)N1CCCCC1)CC2
How it was run: as §1

entospletinib = compound: c1cn2cc(-c3ccc4cn[nH]c4c3)nc(Nc3ccc(N4CCOCC4)cc3)c2n1 [entospletinib]
How it was run: as §1

UniProt P99999, sequence (P99999 whole entry, looked up): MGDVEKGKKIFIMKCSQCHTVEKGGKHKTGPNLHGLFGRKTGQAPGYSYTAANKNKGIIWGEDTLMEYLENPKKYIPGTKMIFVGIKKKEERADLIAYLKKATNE
UniProt Q15398, sequence (Q15398 whole entry, looked up): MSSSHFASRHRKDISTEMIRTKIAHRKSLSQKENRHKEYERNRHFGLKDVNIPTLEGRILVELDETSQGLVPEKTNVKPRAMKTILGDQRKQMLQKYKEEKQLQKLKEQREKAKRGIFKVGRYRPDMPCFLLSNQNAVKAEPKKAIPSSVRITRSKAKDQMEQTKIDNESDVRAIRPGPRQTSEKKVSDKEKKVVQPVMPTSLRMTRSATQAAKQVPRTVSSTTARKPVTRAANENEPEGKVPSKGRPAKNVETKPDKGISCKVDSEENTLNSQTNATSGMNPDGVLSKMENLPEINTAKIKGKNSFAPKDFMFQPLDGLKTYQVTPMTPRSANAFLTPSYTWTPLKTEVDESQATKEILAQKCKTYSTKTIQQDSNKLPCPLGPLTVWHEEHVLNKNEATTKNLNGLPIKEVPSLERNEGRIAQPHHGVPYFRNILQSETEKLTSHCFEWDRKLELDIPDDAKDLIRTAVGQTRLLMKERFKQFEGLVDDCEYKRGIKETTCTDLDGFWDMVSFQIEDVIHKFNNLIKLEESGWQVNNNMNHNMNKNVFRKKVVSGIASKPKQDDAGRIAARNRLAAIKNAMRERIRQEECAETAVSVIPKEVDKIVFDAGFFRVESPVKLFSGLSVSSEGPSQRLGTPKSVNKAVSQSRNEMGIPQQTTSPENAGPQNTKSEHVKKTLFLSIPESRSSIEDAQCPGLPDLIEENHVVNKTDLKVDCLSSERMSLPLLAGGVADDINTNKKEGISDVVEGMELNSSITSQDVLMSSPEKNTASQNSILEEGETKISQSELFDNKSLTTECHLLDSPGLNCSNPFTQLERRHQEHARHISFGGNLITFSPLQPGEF
UniProt P19784, sequence (P19784 whole entry, looked up): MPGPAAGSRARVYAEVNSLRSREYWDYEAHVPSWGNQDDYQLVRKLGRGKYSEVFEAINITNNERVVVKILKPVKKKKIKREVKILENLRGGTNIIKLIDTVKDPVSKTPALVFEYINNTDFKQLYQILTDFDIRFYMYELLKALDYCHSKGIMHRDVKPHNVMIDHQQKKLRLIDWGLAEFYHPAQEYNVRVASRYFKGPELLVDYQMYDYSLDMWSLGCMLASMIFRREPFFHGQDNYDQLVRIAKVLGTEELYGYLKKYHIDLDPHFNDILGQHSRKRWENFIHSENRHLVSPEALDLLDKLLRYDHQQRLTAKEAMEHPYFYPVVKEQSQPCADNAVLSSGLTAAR
UniProt Q96JB2, sequence (Q96JB2 whole entry, looked up): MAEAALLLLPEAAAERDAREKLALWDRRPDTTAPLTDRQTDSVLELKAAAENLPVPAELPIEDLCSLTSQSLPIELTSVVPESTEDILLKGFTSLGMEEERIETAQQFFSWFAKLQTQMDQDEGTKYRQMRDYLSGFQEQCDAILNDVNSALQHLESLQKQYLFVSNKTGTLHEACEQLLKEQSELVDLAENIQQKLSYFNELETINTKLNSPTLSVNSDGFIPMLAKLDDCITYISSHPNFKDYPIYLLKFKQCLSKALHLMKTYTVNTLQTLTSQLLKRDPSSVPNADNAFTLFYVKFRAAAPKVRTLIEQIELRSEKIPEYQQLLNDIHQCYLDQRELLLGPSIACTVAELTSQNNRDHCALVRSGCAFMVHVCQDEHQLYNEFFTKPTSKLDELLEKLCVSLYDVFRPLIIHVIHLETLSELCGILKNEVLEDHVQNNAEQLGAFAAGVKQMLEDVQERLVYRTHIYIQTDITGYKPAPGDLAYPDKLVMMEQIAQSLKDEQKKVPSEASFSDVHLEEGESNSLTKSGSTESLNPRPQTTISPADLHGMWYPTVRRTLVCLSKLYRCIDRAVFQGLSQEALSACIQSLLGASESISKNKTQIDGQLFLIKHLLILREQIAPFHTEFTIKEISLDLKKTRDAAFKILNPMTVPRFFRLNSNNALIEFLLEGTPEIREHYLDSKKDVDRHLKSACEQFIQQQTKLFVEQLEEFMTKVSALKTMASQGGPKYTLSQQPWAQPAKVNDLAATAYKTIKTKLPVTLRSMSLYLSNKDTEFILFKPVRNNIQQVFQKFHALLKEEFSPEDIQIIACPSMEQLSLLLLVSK
UniProt P41240, sequence (P41240 whole entry, looked up): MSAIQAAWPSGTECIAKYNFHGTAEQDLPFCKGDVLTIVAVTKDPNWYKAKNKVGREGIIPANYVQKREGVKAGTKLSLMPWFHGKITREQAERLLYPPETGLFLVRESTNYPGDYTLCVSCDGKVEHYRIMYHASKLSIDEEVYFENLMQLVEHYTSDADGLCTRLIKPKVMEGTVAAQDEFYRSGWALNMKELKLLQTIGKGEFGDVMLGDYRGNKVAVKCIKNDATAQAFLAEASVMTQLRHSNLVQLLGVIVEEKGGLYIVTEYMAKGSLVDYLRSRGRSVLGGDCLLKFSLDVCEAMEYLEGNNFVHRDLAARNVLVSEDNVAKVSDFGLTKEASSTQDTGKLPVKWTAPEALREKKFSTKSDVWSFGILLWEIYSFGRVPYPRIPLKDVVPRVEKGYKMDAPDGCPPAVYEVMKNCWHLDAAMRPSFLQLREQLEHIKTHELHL
UniProt P49674, sequence (P49674 whole entry, looked up): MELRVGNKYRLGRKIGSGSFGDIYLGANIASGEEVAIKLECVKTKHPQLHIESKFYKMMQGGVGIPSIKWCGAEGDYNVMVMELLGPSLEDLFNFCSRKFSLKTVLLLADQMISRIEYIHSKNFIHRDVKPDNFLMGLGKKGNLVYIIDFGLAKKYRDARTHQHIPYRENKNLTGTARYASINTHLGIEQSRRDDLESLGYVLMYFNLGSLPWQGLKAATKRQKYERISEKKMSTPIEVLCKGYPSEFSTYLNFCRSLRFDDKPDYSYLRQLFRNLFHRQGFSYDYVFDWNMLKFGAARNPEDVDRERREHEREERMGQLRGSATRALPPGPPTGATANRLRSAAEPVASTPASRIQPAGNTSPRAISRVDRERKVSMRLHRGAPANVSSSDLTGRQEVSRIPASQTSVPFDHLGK
UniProt Q9BY43, sequence (Q9BY43 whole entry, looked up): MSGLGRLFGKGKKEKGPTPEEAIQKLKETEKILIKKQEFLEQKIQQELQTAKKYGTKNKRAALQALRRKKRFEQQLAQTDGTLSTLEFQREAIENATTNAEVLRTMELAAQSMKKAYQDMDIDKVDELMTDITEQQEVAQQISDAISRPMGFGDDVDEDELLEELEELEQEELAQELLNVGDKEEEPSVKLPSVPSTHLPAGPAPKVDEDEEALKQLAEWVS
UniProt Q9UHI6, sequence (Q9UHI6 whole entry, looked up): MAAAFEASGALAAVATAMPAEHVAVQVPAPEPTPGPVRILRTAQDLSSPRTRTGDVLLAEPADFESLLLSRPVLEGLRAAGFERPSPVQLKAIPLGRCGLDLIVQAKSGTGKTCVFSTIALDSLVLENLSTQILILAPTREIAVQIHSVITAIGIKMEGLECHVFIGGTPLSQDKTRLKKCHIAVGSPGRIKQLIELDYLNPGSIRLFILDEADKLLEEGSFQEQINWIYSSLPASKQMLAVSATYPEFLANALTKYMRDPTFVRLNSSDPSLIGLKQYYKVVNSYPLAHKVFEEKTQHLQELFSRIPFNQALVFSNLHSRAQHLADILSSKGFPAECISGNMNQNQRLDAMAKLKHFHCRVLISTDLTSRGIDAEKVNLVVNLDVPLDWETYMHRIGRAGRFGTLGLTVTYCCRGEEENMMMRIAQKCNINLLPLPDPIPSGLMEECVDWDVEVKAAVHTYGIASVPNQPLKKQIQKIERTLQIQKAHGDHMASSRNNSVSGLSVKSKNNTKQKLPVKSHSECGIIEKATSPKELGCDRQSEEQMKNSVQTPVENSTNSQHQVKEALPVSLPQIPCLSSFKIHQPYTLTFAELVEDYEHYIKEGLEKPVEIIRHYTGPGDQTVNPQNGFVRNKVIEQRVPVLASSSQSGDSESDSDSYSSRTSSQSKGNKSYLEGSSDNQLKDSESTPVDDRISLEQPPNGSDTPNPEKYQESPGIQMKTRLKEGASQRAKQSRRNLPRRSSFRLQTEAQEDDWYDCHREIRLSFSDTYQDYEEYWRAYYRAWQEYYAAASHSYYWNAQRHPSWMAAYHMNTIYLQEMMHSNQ
UniProt Q99704, sequence (Q99704 whole entry, looked up): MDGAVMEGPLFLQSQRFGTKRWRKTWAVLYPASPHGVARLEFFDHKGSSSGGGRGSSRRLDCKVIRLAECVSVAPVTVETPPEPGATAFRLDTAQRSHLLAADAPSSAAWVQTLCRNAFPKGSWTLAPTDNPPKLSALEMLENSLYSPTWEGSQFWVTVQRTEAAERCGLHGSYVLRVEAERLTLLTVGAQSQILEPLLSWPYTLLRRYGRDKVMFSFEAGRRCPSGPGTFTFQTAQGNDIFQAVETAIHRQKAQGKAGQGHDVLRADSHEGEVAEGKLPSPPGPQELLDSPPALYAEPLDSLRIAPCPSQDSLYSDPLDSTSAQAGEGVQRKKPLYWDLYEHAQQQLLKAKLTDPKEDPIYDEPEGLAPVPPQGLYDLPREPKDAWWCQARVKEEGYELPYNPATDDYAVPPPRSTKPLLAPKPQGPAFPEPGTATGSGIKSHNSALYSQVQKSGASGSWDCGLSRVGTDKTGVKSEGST
UniProt Q92564, sequence (Q92564 whole entry, looked up): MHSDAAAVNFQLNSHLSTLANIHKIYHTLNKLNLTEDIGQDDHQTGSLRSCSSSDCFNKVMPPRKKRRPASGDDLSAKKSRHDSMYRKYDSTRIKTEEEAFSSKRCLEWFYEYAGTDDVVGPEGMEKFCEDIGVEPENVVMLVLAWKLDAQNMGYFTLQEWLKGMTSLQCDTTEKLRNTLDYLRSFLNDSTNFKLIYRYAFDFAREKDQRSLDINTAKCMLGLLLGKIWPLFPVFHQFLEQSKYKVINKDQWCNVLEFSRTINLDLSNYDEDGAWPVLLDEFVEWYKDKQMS

For CSNK2A2 (UniProt P19784), the log2 fold change [1] was 0.383, the log2 fold change (vorinostat) was -0.105 and the log2 fold change (silmitasertib) was 0.879 (active). It also gave a log2 fold change [2] of -0.008 and a log2 fold change (entospletinib) of 0.466.

CWC22 (UniProt Q9HCG8) was tested, and the log2 fold change [1] was -0.012, the log2 fold change (vorinostat) was -0.156 and the log2 fold change (silmitasertib) was 0.032. The log2 fold change [2] was -0.016 and the log2 fold change (entospletinib) was 0.015.

With CSNK1E (UniProt P49674) the log2 fold change [1] was 0.016, the log2 fold change (vorinostat) was -0.419 (active) and the log2 fold change (silmitasertib) was 0.206. For the same target, the log2 fold change [2] was 0.01 and the log2 fold change (entospletinib) was 0.012.

CYCS (UniProt P99999) was tested, and the log2 fold change [1] was 0.017, the log2 fold change (vorinostat) was 0.114 and the log2 fold change (silmitasertib) was -0.004. It also gave a log2 fold change [2] of 0.033 and a log2 fold change (entospletinib) of 0.011.

With CORO7 (UniProt P57737) the log2 fold change [1] was -0.053, the log2 fold change (vorinostat) was -0.019 and the log2 fold change (silmitasertib) was -0.017. For the same target, the log2 fold change [2] was 0.019 and the log2 fold change (entospletinib) was -0.045.

For DDX20 (UniProt Q9UHI6), the log2 fold change [1] was 0.007, the log2 fold change (vorinostat) was -0.348 (active) and the log2 fold change (silmitasertib) was 0.069. For the same target, the log2 fold change [2] was 0.022 and the log2 fold change (entospletinib) was -0.008.

With DCUN1D4 isoform 3 (UniProt Q92564) the log2 fold change [1] was 0.066, the log2 fold change (vorinostat) was 0.128 and the log2 fold change (silmitasertib) was -0.031. For the same target, the log2 fold change [2] was -0.121 and the log2 fold change (entospletinib) was -0.096.

With DNAAF5 (UniProt Q86Y56) the log2 fold change [1] was 0.029, the log2 fold change (vorinostat) was -0.313 (active) and the log2 fold change (silmitasertib) was 0.129. For the same target, the log2 fold change [2] was 0.02 and the log2 fold change (entospletinib) was -0.012.

CIB1 (UniProt Q99828) gave a log2 fold change [1] of -0.027, a log2 fold change (vorinostat) of 0.049 and a log2 fold change (silmitasertib) of -0.006. The log2 fold change [2] was -0.037 and the log2 fold change (entospletinib) was -0.091.

DICER1 (UniProt Q9UPY3) was tested, and the log2 fold change [1] was 0.022, the log2 fold change (vorinostat) was -0.58 (active) and the log2 fold change (silmitasertib) was 0.042. For the same target, the log2 fold change [2] was 0.001 and the log2 fold change (entospletinib) was -0.004.

With CSK (UniProt P41240) the log2 fold change [1] was -0.008, the log2 fold change (vorinostat) was -0.262 and the log2 fold change (silmitasertib) was -0.006. It also gave a log2 fold change [2] of -0.021 and a log2 fold change (entospletinib) of 0.195.

For DMAC2L (UniProt Q99766), the log2 fold change [1] was -0.023, the log2 fold change (vorinostat) was -0.174 and the log2 fold change (silmitasertib) was 0.037. The log2 fold change [2] was -0.038 and the log2 fold change (entospletinib) was 0.022.

Target CNNM2 (UniProt Q9H8M5) has a log2 fold change [1] of 0.001, a log2 fold change (vorinostat) of 0.068 and a log2 fold change (silmitasertib) of 0.065. The log2 fold change [2] was 0.051 and the log2 fold change (entospletinib) was -0.073.

In the case of CNOT4 isoform 9 (UniProt O95628), the log2 fold change [1] was 0.036, the log2 fold change (vorinostat) was 0.098 and the log2 fold change (silmitasertib) was 0.044. It also gave a log2 fold change [2] of -0.031 and a log2 fold change (entospletinib) of 0.009.

In the case of DLGAP5 (UniProt Q15398), the log2 fold change [1] was -0.008, the log2 fold change (vorinostat) was -0.252 (active) and the log2 fold change (silmitasertib) was -0.002. The log2 fold change [2] was -0.006 and the log2 fold change (entospletinib) was -0.004.

For COG3 (UniProt Q96JB2), the log2 fold change [1] was 0.011, the log2 fold change (vorinostat) was -0.314 (active) and the log2 fold change (silmitasertib) was 0.123. For the same target, the log2 fold change [2] was 0.06 and the log2 fold change (entospletinib) was -0.017.

DENND4A isoform 2 (UniProt Q7Z401) was tested, and the log2 fold change [1] was 0.046, the log2 fold change (vorinostat) was -0.379 (active) and the log2 fold change (silmitasertib) was 0.043. For the same target, the log2 fold change [2] was -0.02 and the log2 fold change (entospletinib) was -0.013.

For DOCK7 (UniProt Q96N67), the log2 fold change [1] was 0.032, the log2 fold change (vorinostat) was -0.348 (active) and the log2 fold change (silmitasertib) was 0.053. It also gave a log2 fold change [2] of -0.019 and a log2 fold change (entospletinib) of -0.039.

With DOK1 (UniProt Q99704) the log2 fold change [1] was -0.036, the log2 fold change (vorinostat) was -0.297 (active) and the log2 fold change (silmitasertib) was -0.043. It also gave a log2 fold change [2] of -0.012 and a log2 fold change (entospletinib) of -0.011.

CMSS1 (UniProt Q9BQ75) was tested, and the log2 fold change [1] was 0.025, the log2 fold change (vorinostat) was -0.272 (active) and the log2 fold change (silmitasertib) was 0.038. It also gave a log2 fold change [2] of -0.024 and a log2 fold change (entospletinib) of -0.013.

CHMP4A isoform 2 (UniProt Q9BY43) showed a log2 fold change [1] of 0.011, a log2 fold change (vorinostat) of 0.1 and a log2 fold change (silmitasertib) of -0.027. It also gave a log2 fold change [2] of -0.051 and a log2 fold change (entospletinib) of 0.019.
